Assay outcomes (PubChem BioAssay)
Pf growth 96h = P. falciparum growth inhibition at 96 hours; Potency, µM (doses to about 28.7 µM), hits mostly inhibitors; P. falciparum luciferase reporter growth, 96 h; AID 504834; hit rate 6.9% among 320,000
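Luminescence readout: decreased luciferase signal marks inhibited growth of reporter-expressing P. falciparum in infected red cells (2% hematocrit, 0.05% parasitemia final), exposed to compound two generations (96 h, 37 C, 5% CO2).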
Pf growth 48h = inhibits P. falciparum growth in the first generation, 48 h | P. falciparum luciferase growth in erythrocytes, 48 h | Potency, µM (doses to about 28.7 µM), hits mostly inhibitors | hit rate 5.9% among 310,000
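Luciferase-expressing parasites in RBCs, 2% Hct / 0.1% parasitemia final; RPMI 1640 + 0.5% Albumax; 37 C, 5% CO2, one generation; luminescence read-out, lower signal = inhibition.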
SARS PLP yeast = inhibitors of SARS-CoV papain-like protease in yeast; hit rate 0.19% among 330,000; AID 485353; S. cerevisiae expressing SARS-CoV PLpro, growth rescue; Potency, µM (titrated, usually from 32.9 µM), most hits filed as activators; calls by dose curve; further: nearly all actives have a fitted effect of over 55% in size
NS1 function inh = influenza NS1 inhibition | Potency, µM (series often up to 46.1 µM) | hit rate 0.4% among 270,000; calls by dose curve; further: actives are rising curves; nearly all actives have a fitted effect of over 50% in size
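A cell-based growth assay was used: compounds that relieve NS1-induced slow growth of budding yeast raise OD600. Assay medium was yeast nitrogen base with ammonium sulphate and -URA supplement, pH 6.0, with 2% galactose.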
HCV inh = HCV inhibition. Huh7.5.1 HCVcc-Cre infection, luciferase reporter, 44 h. hit rate 3.4% among 340,000. Potency, µM (series often up to 41.8 µM), most hits filed as inhibitors
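1,000 cells/well; 4 h culture; + compound; + HCVcc-Cre (~0.5 moi); 44 h; luciferase substrate, RT 15 min; read 15 sec.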
AMA1-RON2 inh = disrupts binding of P. falciparum AMA1 to RON2; AlphaScreen AMA1-biotinylated RON2 peptide binding; hit rate 0.2% among 360,000; AID 720542; Potency, µM (doses to about 58.2 µM), usual class: inhibitors; further: nearly all actives have a fitted effect of over 45% in size
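AMA1 (3D7) with his tag at 25 nM final met compounds first, then biotinylated RON2 peptide at 25 nM; detection used donor plus acceptor beads, 10 µg/mL apiece, read by AlphaScreen after 30 min at room temperature.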
Each line names hits and unclear results; the compound was inactive in the other large screens. This is a sample that favours compounds with a hit; in the whole collection about 12% have one here. Unless noted, the call rests on the fitted dose curve; in most records, active means well fitted curve in the direction sought with a large enough effect; inconclusive means small, poorly fitted or top-dose-only effect, or another doubt; inactive means no such curve, though single readings can be large; an effect the other way counts as inactive or inconclusive.

CN(C)S(=O)(=O)c1cc(C(=O)NCc2ccccc2)c(Cl)cc1Cl	HCV inh 13µM
COCCCN(C(=O)c1ccccc1)c1nc(-c2ccc(OC)cc2)cs1	Pf growth 96h inconclusive, Pf growth 48h inconclusive, HCV inh 13µM
Cc1cc(N2CCOCC2)n2nc(C)c(-c3ccccc3Cl)c2n1	Pf growth 96h 5.2µM, Pf growth 48h inconclusive, HCV inh inconclusive
COc1cc(/C=N/n2cnnc2)ccc1OCc1ccccc1	none
CCN(CC)CCNC(=O)c1ccc2c(=O)n(C3CCCC3)c(=S)[nH]c2c1	Pf growth 48h 2.3µM, HCV inh inconclusive
CN(C)S(=O)(=O)c1ccc(C(=O)NNC(=O)C2COc3ccccc3O2)cc1 (stereo unspecified)	Pf growth 96h inconclusive (no result: NS1 function inh)
COc1ccccc1C(=O)NCC(=O)OCCCOC(=O)CNC(=O)c1ccccc1OC	none
CCOc1ccc2[nH]c(C(=O)N/N=C/c3cc(OC)c(OC)c(OC)c3)cc2c1	Pf growth 96h 12µM, HCV inh inconclusive (no result: Pf growth 48h)
Cc1noc(C)c1COC(=O)c1cccc(S(=O)(=O)N2CCCCCC2)c1	Pf growth 48h inconclusive, HCV inh 2.24µM
CSc1ccccc1OCc1cc(C(=O)NC2CCOC2)no1 (stereo unspecified)	none
Cc1onc(-c2ccccc2Cl)c1C(=O)NC(=S)Nc1ccc(C(C)(C)C)cc1	Pf growth 96h 6.6µM, Pf growth 48h inconclusive
O=C(Nc1ccc(Cl)cc1)C1CCN(C(=O)c2ccco2)CC1	Pf growth 48h inconclusive
CC(=O)c1c(C)n(CCO)c2ccc(O)cc12	none (no result: Pf growth 96h)
Cc1cc(N2CCCCCC2)nc(-c2ccccc2O)n1	HCV inh 13µM (no result: Pf growth 96h)
CCOC(=O)CSc1nc2ccccc2c(=O)n1CC1COc2ccccc2O1 (stereo unspecified)	HCV inh 2.51µM
COc1ccc(N(CC(=O)N2CCN(c3ccc(Cl)cc3)CC2)S(=O)(=O)c2c(C)noc2C)cc1	Pf growth 96h inconclusive, Pf growth 48h inconclusive, HCV inh 11µM
CCC(=O)Nc1cc(OC)c(NC(=O)c2ccccc2)cc1OC	none
COc1ccc(OCC(=O)NNC(=O)c2cccc(O)c2)cc1	Pf growth 96h inconclusive (no result: NS1 function inh)
CCc1nc2ccc(C(=O)NCCN3CCOCC3)cn2c1N(C)Cc1ccc(OC)cc1	none (no result: Pf growth 96h, Pf growth 48h, SARS PLP yeast, NS1 function inh, HCV inh)
CNC(=O)N(O)C1N(/N=C/c2c(F)cccc2Cl)C(=S)SC1(C)C (stereo unspecified)	none
Cc1ccc(S(=O)(=O)NCCCCCC(=O)N(C)C)cc1	Pf growth 96h 10µM
Cc1ccc(C2C(C#N)=C(N)N(N(C)C)C3=C2C(=O)CCC3)cc1 (stereo unspecified)	none
O=C(NCc1cccnc1)c1cc(C2CCCCN2C(=O)OCCF)on1 (stereo unspecified)	none (no result: Pf growth 96h, Pf growth 48h, SARS PLP yeast, NS1 function inh, HCV inh)
CCCCCCSc1ccc([C@@H]2[C@@H]3C(=O)N(C)C(=O)[C@@H]3[C@]3(C(=O)OC)CCCCN23)cc1	none (no result: Pf growth 96h, Pf growth 48h, NS1 function inh)
O=C(Cc1ccc(Cl)cc1)NNC(=S)NC(=O)c1cccnc1	Pf growth 96h 4.15µM
Cc1cccc(N(C)S(=O)(=O)c2nnc(NC(=O)c3ccco3)s2)c1	Pf growth 96h inconclusive
O=C(OC(C(=O)NCc1ccco1)c1ccc(Cl)cc1)c1cccs1 (stereo unspecified)	NS1 function inh inconclusive
O=C(CC1NCCc2ccccc21)Nc1ccccc1Cl (stereo unspecified)	none (no result: NS1 function inh)
Cc1ccc(-c2cc(C(=O)Nc3cc(C)ccc3O)no2)cc1	SARS PLP yeast inconclusive
Cc1c(OC(C)C(=O)N2C[C@H]3C[C@@H](C2)c2cccc(=O)n2C3)ccc2c3c(c(=O)oc12)CCC3 (stereo partly specified)	Pf growth 96h 10.4µM, HCV inh inconclusive
Cc1cc(OCC(=O)N(C)C)c2c(-c3ccccc3)cc(=O)oc2c1	Pf growth 96h 10µM (no result: Pf growth 48h)
Cc1nc(SCc2ccccc2)c(C(F)(F)F)c(=O)[nH]1	Pf growth 96h 5.2µM
CC(C)CCc1noc(CN2CCC(CCN3CCCC3=O)CC2)n1	Pf growth 96h 13µM, HCV inh inconclusive
CCSc1ccccc1C(=O)NC1CCCCC1	none
CCc1nc(SCC(=O)Nc2c(C)nn(C)c2C)c2cnn(-c3ccccc3)c2n1	none (no result: HCV inh, AMA1-RON2 inh)
CCN(CC)C(=O)COc1ccc2c(-c3ccccc3)cc(=O)oc2c1	Pf growth 48h inconclusive
CCC1(c2ccc(F)cc2)NC(=O)N(CC(=O)Nc2ccc(C)c(S(=O)(=O)N3CCOCC3)c2)C1=O (stereo unspecified)	none
O=C(Nc1ccccc1C(=O)O)c1cc(S(=O)(=O)Nc2ccccc2)ccc1Cl	SARS PLP yeast inconclusive
N#CC1CCCc2c1[nH]c1ccc([N+](=O)[O-])cc21 (stereo unspecified)	HCV inh inconclusive
N#Cc1c(N)nc2c(c1-c1ccc3c(c1)OCO3)CCc1ccccc1-2	Pf growth 48h 4.15µM, HCV inh 12.6µM
